Bioassay records (PubChem BioAssay)
Compounds with a hit are over-represented: about 3.4% of the library has one in this group of screens.
PLCb3 inh = PLC-beta3 (human) inhibition, primary screen | Q01970 | Purified PLC-beta3, fluorogenic substrate, fluorescence | inhibition, % at 12.2 µM | 370,000 tested, 0.18% active | AID 720704
HGIII-sPLA2 inh = Inhibits HGIII-sPLA2 liposome hydrolysis, primary screen; inhibition, % at 12.2 µM; QFRET BODIPY PC-A2 liposome hydrolysis, fluorescence; Q9NZ20; 370,000 tested, 0.56% active;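 active = inhibition above mean plus 3 SD of compounds lying within the high and low control bounds, cut at about 19% in these data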
proKLK7 act = activators of human kallikrein-7 zymogen; 370,000 tested, 0.9% active; activation, % at 7 µM; AID 652039; purified proKLK7, EDANS-DABCYL substrate fluorescence; 100% is mature enzyme control, 0% vehicle; P49862;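 active = activation above the mean of all tested compounds plus 3 SD, computed per campaign excluding outliers beyond control limits, cut at about 13% in these data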
PLC-gamma1 inh = inhibitors of human phospholipase C gamma1; P19174; purified PLC-gamma1, fluorogenic substrate, fluorescence; inhibition, % at 12.2 µM; 370,000 tested, 0.84% active; AID 720700; in the data active = inhibition above about 9.5%
Target sequence (P19174 whole entry, looked up): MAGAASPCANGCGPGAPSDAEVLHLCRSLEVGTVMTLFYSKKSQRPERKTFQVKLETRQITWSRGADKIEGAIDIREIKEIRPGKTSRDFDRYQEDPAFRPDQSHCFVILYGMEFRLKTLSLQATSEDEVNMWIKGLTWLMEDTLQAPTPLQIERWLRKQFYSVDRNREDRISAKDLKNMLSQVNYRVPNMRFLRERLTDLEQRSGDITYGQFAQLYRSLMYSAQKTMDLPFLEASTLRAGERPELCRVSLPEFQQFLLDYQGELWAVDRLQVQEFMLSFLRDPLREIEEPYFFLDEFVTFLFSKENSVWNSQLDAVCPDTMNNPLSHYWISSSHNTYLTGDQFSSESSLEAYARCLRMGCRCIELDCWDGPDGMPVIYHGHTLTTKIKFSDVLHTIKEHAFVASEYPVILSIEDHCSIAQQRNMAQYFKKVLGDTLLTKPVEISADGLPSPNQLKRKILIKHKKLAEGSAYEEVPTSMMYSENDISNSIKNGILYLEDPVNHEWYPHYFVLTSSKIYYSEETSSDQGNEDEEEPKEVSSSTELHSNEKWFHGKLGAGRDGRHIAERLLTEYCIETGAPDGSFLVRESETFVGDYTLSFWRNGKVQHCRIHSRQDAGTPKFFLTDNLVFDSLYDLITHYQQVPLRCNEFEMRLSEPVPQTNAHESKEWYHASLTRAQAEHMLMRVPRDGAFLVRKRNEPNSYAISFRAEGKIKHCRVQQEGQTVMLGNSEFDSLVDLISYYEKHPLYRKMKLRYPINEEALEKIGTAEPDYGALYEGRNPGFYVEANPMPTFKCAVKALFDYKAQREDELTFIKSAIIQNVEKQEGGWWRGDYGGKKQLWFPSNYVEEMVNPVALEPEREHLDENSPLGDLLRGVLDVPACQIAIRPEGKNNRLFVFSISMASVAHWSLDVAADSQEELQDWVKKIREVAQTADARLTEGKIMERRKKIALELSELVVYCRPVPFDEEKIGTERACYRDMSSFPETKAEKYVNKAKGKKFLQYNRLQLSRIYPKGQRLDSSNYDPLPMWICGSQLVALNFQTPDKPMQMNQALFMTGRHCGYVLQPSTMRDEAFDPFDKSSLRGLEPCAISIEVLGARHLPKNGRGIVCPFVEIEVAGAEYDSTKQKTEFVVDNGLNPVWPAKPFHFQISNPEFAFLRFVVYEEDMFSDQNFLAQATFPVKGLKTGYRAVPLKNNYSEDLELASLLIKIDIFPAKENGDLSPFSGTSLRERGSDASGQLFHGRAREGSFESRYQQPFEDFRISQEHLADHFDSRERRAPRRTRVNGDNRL
ADAM10 inh = inhibitors of human ADAM10. O14672. recombinant ADAM10, EDANS/DABCYL FRET peptide cleavage, 3 h. inhibition, % at 7 µM. 370,000 tested, 0.62% active. AID 720582;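 active = inhibition above a per-campaign cutoff equal to the mean of compounds falling between control-based bounds plus 3 SD, cut at about 20% in these data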
ADAM17 inh = inhibitors of human ADAM17; P78536; recombinant ADAM17, EDANS/DABCYL FRET peptide cleavage; inhibition, % at 6.95 µM; 370,000 tested, 0.83% active;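 active = inhibition above the mean of compounds lying between control limits plus 3 SD, set per campaign, cut at about 8.5% in these data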
PLCg1 ctr = PLC-gamma1 inhibition, counter-screen for PLC-beta3 hits; shares compounds with PLC-gamma1 inh; purified PLC-gamma1, fluorogenic substrate, fluorescence; inhibition, % at 12.3 µM; 3,300 tested, 3.1% active; AID 743258; in the data active = inhibition above about 9.5%
PLCbeta3 conf = confirmation of human PLC-beta3 inhibitors | shares compounds with PLC-gamma1 inh | purified PLC-beta3, fluorogenic substrate fluorescence | inhibition, % at 12.3 µM | 3,300 tested, 1% active
Hits are given with their value. Cut-off read from the data, not from the text of the source, unless noted: active = inhibition above about 11%; inactive = the rest.

What do the screens show for `Cc1cccc(NC(=O)/C=C/c2ccc([N+](=O)[O-])s2)c1`?
PLCb3 inh: inactive; HGIII-sPLA2 inh: inactive; proKLK7 act: inactive; PLC-gamma1 inh: inactive; ADAM10 inh: inactive; ADAM17 inh: inactive

Results for O=C(c1cc(-c2ccccc2)nn1-c1ccccc1)N1CCN(S(=O)(=O)c2cccc(F)c2)CC1 ?
PLCb3 inh: inactive; HGIII-sPLA2 inh: inactive; proKLK7 act: inactive; PLC-gamma1 inh: 9.9; ADAM10 inh: inactive; ADAM17 inh: inactive; PLCg1 ctr: inactive; PLCbeta3 conf: inactive

Results for CC1(Cc2cccc(F)c2)C(=O)Nc2ccc(OC(F)(F)F)cc21 (centres undefined) ?
PLCb3 inh: inactive; HGIII-sPLA2 inh: inactive; proKLK7 act: inactive; PLC-gamma1 inh: inactive; ADAM10 inh: inactive; ADAM17 inh: inactive

How did O=C(CCNC(=O)c1ccco1)Nc1ccccc1N1CCOCC1 do in these assays?
PLCb3 inh: inactive; HGIII-sPLA2 inh: inactive; proKLK7 act: inactive; PLC-gamma1 inh: inactive; ADAM10 inh: inactive; ADAM17 inh: inactive

What do the screens show for `O=C(O)c1ccccc1NSc1ccccc1[N+](=O)[O-]`?
PLCb3 inh: inactive; HGIII-sPLA2 inh: inactive; proKLK7 act: inactive; PLC-gamma1 inh: inactive; ADAM10 inh: inactive; ADAM17 inh: inactive

How did Cc1ccc(NC(=O)N2CCc3ccccc3C2)c(C)c1 do in these assays?
PLCb3 inh: inactive; HGIII-sPLA2 inh: inactive; proKLK7 act: inactive; PLC-gamma1 inh: inactive; ADAM10 inh: inactive; ADAM17 inh: inactive

What do the screens show for `CC1=CC(=O)C(C(C)C)=CC1=NC(=O)c1ccc(C)cc1`?
PLCb3 inh: 11; HGIII-sPLA2 inh: inactive; proKLK7 act: inactive; PLC-gamma1 inh: 11; ADAM10 inh: inactive; ADAM17 inh: inactive; PLCg1 ctr: inactive; PLCbeta3 conf: inactive

Results for CC1CC(C)CN(CCCNS(=O)(=O)c2cc3c(cc2Br)CCN3C(=O)C2CC2)C1 (centres undefined) ?
PLCb3 inh: inactive; HGIII-sPLA2 inh: inactive; proKLK7 act: inactive; PLC-gamma1 inh: inactive; ADAM10 inh: inactive; ADAM17 inh: inactive

What do the screens show for `CS(=O)(=O)N(CCc1ccccc1)CC(=O)N1CCCCCC1`?
PLCb3 inh: 13; HGIII-sPLA2 inh: inactive; proKLK7 act: inactive; PLC-gamma1 inh: inactive; ADAM10 inh: inactive; ADAM17 inh: inactive; PLCg1 ctr: inactive; PLCbeta3 conf: inactive

How did Cc1oc(C)c(C(N)=O)c1C(N)=O do in these assays?
PLCb3 inh: 11; HGIII-sPLA2 inh: inactive; proKLK7 act: inactive; PLC-gamma1 inh: inactive; ADAM10 inh: inactive; ADAM17 inh: inactive; PLCg1 ctr: inactive; PLCbeta3 conf: inactive

How did CCNC(=O)COC(=O)C1CCN(S(=O)(=O)c2ccc3c(c2)OCCO3)CC1 do in these assays?
PLCb3 inh: inactive; HGIII-sPLA2 inh: inactive; proKLK7 act: inactive; PLC-gamma1 inh: 10; ADAM10 inh: inactive; ADAM17 inh: inactive; PLCg1 ctr: inactive; PLCbeta3 conf: inactive

How did COc1cc(/C=N/NC(=O)c2ccc3c(c2)OCCO3)c(Br)c(Br)c1O do in these assays?
PLCb3 inh: inactive; HGIII-sPLA2 inh: inactive; proKLK7 act: inactive; PLC-gamma1 inh: inactive; ADAM10 inh: inactive; ADAM17 inh: inactive

How did COc1cc(/C=C(\C#N)C(=O)c2c[nH]c3ccccc23)cc(OC)c1O do in these assays?
PLCb3 inh: inactive; HGIII-sPLA2 inh: inactive; proKLK7 act: inactive; PLC-gamma1 inh: inactive; ADAM10 inh: inactive; ADAM17 inh: inactive

What do the screens show for `CCN(CC)c1ccc(/C=N/NC(=O)c2ccco2)c(O)c1`?
PLCb3 inh: inactive; HGIII-sPLA2 inh: inactive; proKLK7 act: inactive; PLC-gamma1 inh: inactive; ADAM10 inh: inactive; ADAM17 inh: inactive

What do the screens show for `CCN(CC(=O)NCc1ccc(Cl)cc1)C(=O)CNS(=O)(=O)c1ccc(NC(C)=O)cc1`?
PLCb3 inh: inactive; HGIII-sPLA2 inh: inactive; proKLK7 act: inactive; PLC-gamma1 inh: inactive; ADAM10 inh: inactive; ADAM17 inh: inactive

Results for O=C(NNC(=O)c1ccc2ccccc2c1O)c1cccs1 ?
PLCb3 inh: inactive; HGIII-sPLA2 inh: inactive; proKLK7 act: inactive; PLC-gamma1 inh: inactive; ADAM10 inh: inactive; ADAM17 inh: inactive

How did OC(c1ccc(F)c(F)c1)c1ncc(-c2cccc(C(F)(F)F)c2)[nH]1 (centres undefined) do in these assays?
PLCb3 inh: inactive; HGIII-sPLA2 inh: inactive; proKLK7 act: inactive; PLC-gamma1 inh: inactive; ADAM10 inh: inactive; ADAM17 inh: inactive

What do the screens show for `COc1ccc(CC(=O)Oc2ccc(C(C)C)cc2)cc1S(=O)(=O)N1CCOCC1`?
PLCb3 inh: inactive; HGIII-sPLA2 inh: inactive; proKLK7 act: inactive; PLC-gamma1 inh: inactive; ADAM10 inh: inactive; ADAM17 inh: inactive

Results for Cc1cc(Cl)c(OCCCN2CCCCC2)c(Br)c1 ?
PLCb3 inh: inactive; HGIII-sPLA2 inh: inactive; proKLK7 act: inactive; PLC-gamma1 inh: 10.0; ADAM10 inh: inactive; ADAM17 inh: inactive; PLCg1 ctr: inactive; PLCbeta3 conf: inactive

What do the screens show for `COc1ccc(OCCn2cc(/C(N)=N/O)c3ccccc32)cc1`?
PLCb3 inh: 11; HGIII-sPLA2 inh: inactive; proKLK7 act: inactive; PLC-gamma1 inh: inactive; ADAM10 inh: inactive; ADAM17 inh: inactive; PLCg1 ctr: inactive; PLCbeta3 conf: inactive

How did CN(C(=O)COc1ccccc1C(=O)NCCOc1ccccc1)c1ccccc1 do in these assays?
PLCb3 inh: 17; HGIII-sPLA2 inh: inactive; proKLK7 act: inactive; PLC-gamma1 inh: 15; ADAM10 inh: inactive; ADAM17 inh: inactive; PLCg1 ctr: inactive; PLCbeta3 conf: 12

What do the screens show for `CCn1c(SCC(=O)Nc2ccc(C(C)=O)cc2)nc2nc3c(cc2c1=O)CCCC3`?
PLCb3 inh: inactive; HGIII-sPLA2 inh: inactive; proKLK7 act: inactive; PLC-gamma1 inh: 9.7; ADAM10 inh: inactive; ADAM17 inh: inactive; PLCg1 ctr: inactive; PLCbeta3 conf: inactive

Results for Cc1cccc(C(=O)O/N=C2\CCCc3ccccc32)c1 ?
PLCb3 inh: inactive; HGIII-sPLA2 inh: inactive; proKLK7 act: inactive; PLC-gamma1 inh: inactive; ADAM10 inh: inactive; ADAM17 inh: inactive

What do the screens show for `Cc1ccc(-c2nnc(Nc3ccc(CC(N)=O)cc3)c3ccccc23)cc1S(N)(=O)=O`?
PLCb3 inh: inactive; HGIII-sPLA2 inh: inactive; proKLK7 act: inactive; PLC-gamma1 inh: inactive; ADAM10 inh: inactive; ADAM17 inh: inactive

How did CCCC(C)C(=O)Nc1cccc(NC(C)=O)c1 (centres undefined) do in these assays?
PLCb3 inh: inactive; HGIII-sPLA2 inh: inactive; proKLK7 act: inactive; PLC-gamma1 inh: 12; ADAM10 inh: inactive; ADAM17 inh: inactive; PLCg1 ctr: inactive; PLCbeta3 conf: inactive

Results for OCc1nc2ccccc2n1CCCCOc1ccccc1 ?
PLCb3 inh: inactive; HGIII-sPLA2 inh: inactive; proKLK7 act: inactive; PLC-gamma1 inh: inactive; ADAM10 inh: inactive; ADAM17 inh: inactive
